# From PubChem
# Rows were chosen to be rich in hits. Some 3.4% of all compounds tested hit in one or more screens of this group.
# TEAD-YAP inh – TEAD-YAP interaction inhibition; AID 1259422; inhibition, % at 9.12 µM; HEK-TIYL cells, TEAD-Gal4/YAP UAS-luciferase luminescence; hit rate 1.4% among 640,000; in the data active = inhibition above about 32%;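 note: 0% = median of test compound wells and 100% = reference inhibitor wells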
# GPR151 activ – human GPR151 activation; AID 1508602; hit rate 1% among 650,000; PathHunter beta-arrestin GPR151 cells, luminescence; Q8TDV0; activation, % at 11.2 µM; in the data active = activation above about 4.9%;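 note: 0% = median of compound wells and 100% = cells with positive control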
# MITF primary – blocks human microphthalmia-associated transcription factor. inhibition, % at 2.6 µM. AlphaScreen MITF homodimerization, bead proximity signal. AID 1259374. hit rate 0.91% among 650,000; in the data active = inhibition above about 50%;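 note: 0% = vehicle wells with protein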
# Target sequence (O75030 whole entry, looked up): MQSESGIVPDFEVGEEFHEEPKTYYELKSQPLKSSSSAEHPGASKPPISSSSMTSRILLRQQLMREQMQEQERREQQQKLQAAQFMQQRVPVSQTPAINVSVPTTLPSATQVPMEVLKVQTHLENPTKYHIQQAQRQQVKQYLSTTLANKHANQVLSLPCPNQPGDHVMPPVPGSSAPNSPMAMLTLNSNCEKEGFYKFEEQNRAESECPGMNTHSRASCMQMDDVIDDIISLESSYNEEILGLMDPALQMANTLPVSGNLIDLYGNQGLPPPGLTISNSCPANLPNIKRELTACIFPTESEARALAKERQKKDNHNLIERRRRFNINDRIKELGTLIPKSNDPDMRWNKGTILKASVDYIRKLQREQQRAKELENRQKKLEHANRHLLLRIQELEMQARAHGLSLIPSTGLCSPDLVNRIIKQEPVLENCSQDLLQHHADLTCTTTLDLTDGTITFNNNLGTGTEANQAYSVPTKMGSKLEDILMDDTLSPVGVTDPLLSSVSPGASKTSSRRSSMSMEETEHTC
# FBW7 act – activators of human E3 ligase FBW7. Q969H0. AlphaScreen FBW7–phospho-cyclin E peptide binding, activator screen. normalized activity (activation), % at 26.1 µM. hit rate 0.13% among 650,000. AID 1259310; in the data active = normalized activity above about 1.9%;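 note: purified mutant Fbw7 with reduced substrate affinity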
# MITF inh conf – confirmation of human MITF inhibitors. hit rate 16% among 4,700. inhibition, % at 2.6 µM. AID 1259372. AlphaScreen MITF homodimerization, biotin/His-MITF beads. shares compounds with MITF primary;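 active = inhibition above a cutoff derived from the DMSO control wells, cut at about 28% in these data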;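 note: 0% = MITF dimer wells with DMSO only; inhibitors lower the bead chemiluminescence by keeping MITF from dimerizing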
# AS interf ctr – AlphaScreen optical interference, counter-screen. shares compounds with MITF primary. LysRS AlphaScreen counterscreen, signal interference, triplicate. inhibition, % at 2.6 µM. hit rate 7.6% among 4,700. AID 1259376;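 active = inhibition above a cutoff derived from the DMSO control wells, cut at about 30% in these data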
# The depositor's hits bear a star; · = not tested or not shown.
SMILES,TEAD-YAP inh,GPR151 activ,MITF primary,FBW7 act,MITF inh conf,AS interf ctr
C=CC(C)n1c(=O)c2c(nc3n2CCN3c2ccc(C)cc2)n(C)c1=O (configuration not stated),-6.8,1.5,2.5,-0.1,·,·
CCN1CCc2c(sc(NC(=O)c3ccc(S(=O)(=O)N4CCCCCC4)cc3)c2-c2nc3ccccc3s2)C1,-1.4,-2.0,-0.1,-0.1,·,·
CC(C)/C=C/CN1CCc2nnc(CNC(=O)C3CCC(=O)N3)n2CC1 (configuration not stated),4.2,-0.9,7.2,-0.1,·,·
COc1cccc(C2C(C(=O)OC(C)C)=C(C)NC3=C2C(=O)CC(C)(C)C3)c1OC (configuration not stated),4.9,0.2,64.2*,0.5,11.0,16.8
COc1ccc(C2C3(C#N)C(N)=NC(OC)(OC)C23C#N)cc1 (configuration not stated),0.4,2.1,73.8*,-0.2,-0.4,7.8
O=C(CSc1ccc(-c2cccnc2)nn1)NCc1ccccc1Cl,-2.5,-0.6,-9.8,-0.1,·,·
O=C(c1ccccc1Cl)N1CCN(c2ccc([N+](=O)[O-])cc2)CC1,25.1,0.0,96.6*,-0.1,7.4,10.6
Cc1ccc(Cn2c(=N)n(CC(O)COc3ccc(Cl)cc3)c3ccccc32)cc1 (configuration not stated),2.6,1.9,64.3*,-0.1,11.3,4.0
C=CCc1cccc(Cl)c1OCCCNCCN1CCOCC1,8.8,0.2,56.3*,-0.2,5.1,20.5
Cc1sc2nc(C(C)C)n3c(=O)n(CC(=O)NCCCN4CCCC4=O)nc3c2c1C,15.1,-1.2,5.9,1.2,·,·
CCOC(=O)c1cnn(-c2ccc3c(c2)OCCO3)c1CNCc1nccs1,-13.8,0.4,-2.3,-0.1,·,·
O=S1(=O)c2cccc3cccc(c23)N1Cc1cccc(Br)c1,-8.0,-0.9,-6.3,0.1,·,·
O=[N+]([O-])c1cccc(CN2CCN(C3CCCC3)CC2)c1,2.5,0.1,76.3*,0.2,17.7,13.4
CCOC(=O)CSc1nc2c(cc1C#N)CCCCC2,-50.0,0.1,8.2,0.0,·,·
CCn1c(CNc2ccc(C)cc2)nnc1SCC(=O)N1CCCCC1,-3.0,-0.8,8.5,0.4,·,·
Cc1ccc(CCNC(=O)NCc2noc3ccccc23)cc1,-12.4,-1.3,0.3,-0.1,·,·
CCOc1ccccc1CN(CCc1ccc2c(c1)OCO2)Cc1ccccn1,-7.5,-2.5,83.8*,0.5,4.4,23.9
Cc1nc2c(C(=O)NCCc3ccccc3)c[nH]n2c(=O)c1Cl,0.3,-0.8,14.5,-0.1,·,·
C=CCNc1nc2ccccn2c(=O)c1/C=C1\SC(=S)N(Cc2ccccc2)C1=O,-2.4,0.2,9.6,0.0,·,·
CCCc1nnc(NC(=O)CN2C(=O)C3C4C=CC(C4)C3C2=O)s1 (configuration not stated),-7.8,2.2,58.2*,-0.1,-6.3,-10.1
O=C(/C=c1/[nH]/c(=C/c2ccc(F)cc2)c(=O)[nH]c1=O)c1ccccc1,1.6,-0.1,40.5,0.0,·,·
Fc1cccc(CN2CCN(Cc3ccc4ccccc4c3)CC2)c1,1.5,0.0,72.3*,0.0,10.5,20.8
CC(=O)NCCc1nc2ccccc2n1CCCOc1ccccc1C,2.1,-1.8,21.3,0.1,·,·
O=C(c1cccnc1)N1CCN(Cc2cccc(Br)c2)CC1,1.3,3.3,65.1*,-0.2,4.5,15.0
c1cc(-c2cc(NCCCn3ccnc3)nc(-c3ccncc3)n2)ccn1,-15.7,0.5,71.5*,-0.9,33.8*,42.3*
SMILES,TEAD-YAP inh,GPR151 activ,MITF primary,FBW7 act,MITF inh conf,AS interf ctr
Cc1ccc(/C=C/C(=O)Nc2nc3ccc(Cl)cc3s2)o1,-1.1,0.3,-14.1,0.0,·,·
COC1CCC(C(=O)N[C@H](Cn2nc(-c3cccs3)ccc2=O)C(C)C)CC1 (some centres not stated),2.9,-0.2,6.3,0.0,·,·
CC(=O)N/C(=C\c1ccccc1)C(=O)OCC(=O)OC(C)(C)C,-7.7,-0.4,53.9*,-0.1,13.8,12.3
CCCS(=O)(=O)N1CCN(Cc2ccccc2F)CC1,6.1,0.1,56.9*,0.5,0.2,-3.5
COc1ccc(Cl)cc1NC(=O)Cc1noc2ccc(C)cc12,4.4,-1.1,12.6,0.0,·,·
C/C(=N/Nc1ccc([N+](=O)[O-])cc1[N+](=O)[O-])c1ccc2c(c1)OCCO2,3.9,1.8,0.1,-0.1,·,·
O=C(Sc1cccc2cccnc12)N1CCOCC1,3.4,-0.6,13.3,-0.1,·,·
CCN1CCN(C(=O)c2cc(S(=O)(=O)N3CCCCC3)c[nH]2)CC1,-5.7,-1.4,-1.2,0.1,·,·
CCCS(=O)(=O)N1CCN(C2CCCCC2)CC1,2.6,-1.7,53.0*,-0.1,5.5,16.8
COc1ccc(Cl)cc1NC(=O)CN1CCN(CC(=O)c2ccco2)CC1,0.8,1.4,53.2*,-0.4,7.9,11.6
COc1cc2nc(CN3CCN(c4ccccc4)CC3)nc(N3CCCCC3)c2cc1OC,-2.0,0.1,14.9,-0.2,·,·
Cc1ccc(/C=C/C(=O)OCC(=O)NC(N)=O)o1,-3.4,0.7,-1.6,0.1,·,·
OCCNCCCCOc1ccc(Cl)c(Cl)c1,-11.4,0.2,58.0*,0.2,8.0,11.1
Cc1cccc(N=c2c([N+](=O)[O-])nn(-c3ccc(Cl)cc3)n2O)c1,10.2,-1.2,78.0*,-0.4,8.5,9.5
Cc1cccc(CNC(=O)CN(C)c2nnc(N3CCCC3=O)s2)c1,-10.2,-1.1,-11.8,0.0,·,·
CCOC(=O)CNS(=O)(=O)c1cc(-c2nnc(Nc3cccc(C)c3)c3ccccc23)ccc1C,2.2,-0.5,79.8*,0.1,-3.0,1.7
O=S1(=O)CC(OS(=O)(=O)c2ccccc2)C(OS(=O)(=O)c2ccccc2)C1 (configuration not stated),2.0,0.5,70.7*,0.1,-4.9,-5.6
COc1cccc(C(CNC(=O)c2nc3ccccc3s2)N2CCOCC2)c1 (configuration not stated),-8.1,-1.2,-5.6,-0.1,·,·
Cc1ccc(C)c(OCC(=O)Nc2ccc(C#N)cc2)c1,5.7,-0.2,2.2,0.1,·,·
CCN1CCN(CCNC(=O)CCCN2C(=S)NC(C)(C)CC2C)CC1 (configuration not stated),7.7,1.4,71.2*,-0.1,4.8,6.3
COc1cccc(CN2C(=O)NC(C)(C3CCN(C(=O)CC(C)C)CC3)C2=O)c1OC (configuration not stated),-0.2,1.2,5.5,0.0,·,·
C=CCOC(=O)/C(C#N)=C/c1ccc(OCC(=O)O)cc1,-3.0,-2.0,-8.0,0.0,·,·
CC1CN(CC(=O)N(C)CC2CCCCO2)Cc2cc(Cl)ccc2O1 (configuration not stated),4.5,2.1,55.4*,0.0,-4.2,-1.0
CCCN1CCN(CC(=O)NC(C)c2cccc(Cl)c2)CC1 (configuration not stated),-7.1,-1.1,91.7*,0.1,12.7,22.4
CCC(C)(C)c1ccc(OCCN2CCNCC2)c(Cl)c1,-0.5,0.5,60.8*,-0.2,-7.8,-6.2
SMILES,TEAD-YAP inh,GPR151 activ,MITF primary,FBW7 act,MITF inh conf,AS interf ctr
NC(=O)c1ccc(Nc2nc(=S)[nH]c3ccccc23)cc1,-7.3,-1.3,-1.7,0.1,·,·
Cc1ccc(C(C)C)c(OCCCCN2CCNCC2)c1,3.1,0.6,75.4*,0.0,-5.5,-3.8
Cc1ccoc1C(=O)NCC1Cc2cc(-c3cnccn3)cc(Cl)c2O1 (configuration not stated),7.0,2.2,5.8,0.1,·,·
C/C(=N\Nc1ccc(C(F)(F)F)cn1)c1ccccn1,86.6*,2.9,57.9*,-1.3,11.4,35.3*
COc1ccc(CC(=O)Nc2ccc3c(c2)CN(C(C)=O)CC3)cc1,-9.3,1.3,4.7,0.4,·,·
CCN1CCN(C(=O)c2sc3ncn(Cc4ccccc4Cl)c(=O)c3c2C)CC1,-8.6,-1.6,-1.6,-0.2,·,·
CCOC(=O)c1ccc(OCC(O)CN2CCCC2)cc1 (configuration not stated),-2.8,3.6,52.0*,0.0,9.5,8.2
